A number with no mark means an inactive call. The source made the active and inactive calls.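 Rule for the calls: active = activity change under -35% in any replicate well, with more than 20 beads read in that well; inactive = the rest.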
Biological target: Caspase recruitment domain-containing protein 9 (Homo sapiens) + E3 ubiquitin-protein ligase TRIM62 (Homo sapiens) (UniProt Q9H257+Q9BVG3)
Assay: CARD9/TRIM62 protein interaction inhibitors – cell lysate, HEK293FT lysates, Luminex bead ELISA, primary screen (AID 1259341);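 note: PE anti-Flag signal of Flag-CARD9 captured by myc-TRIM62 beads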
Details: PE fluorescence, active compounds read low, concentration not given here

Sequence of Caspase recruitment domain-containing protein 9 (Homo sapiens) + E3 ubiquitin-protein ligase TRIM62 (Homo sapiens) (Q9BVG3 whole entry, looked up, the tested form may be a part): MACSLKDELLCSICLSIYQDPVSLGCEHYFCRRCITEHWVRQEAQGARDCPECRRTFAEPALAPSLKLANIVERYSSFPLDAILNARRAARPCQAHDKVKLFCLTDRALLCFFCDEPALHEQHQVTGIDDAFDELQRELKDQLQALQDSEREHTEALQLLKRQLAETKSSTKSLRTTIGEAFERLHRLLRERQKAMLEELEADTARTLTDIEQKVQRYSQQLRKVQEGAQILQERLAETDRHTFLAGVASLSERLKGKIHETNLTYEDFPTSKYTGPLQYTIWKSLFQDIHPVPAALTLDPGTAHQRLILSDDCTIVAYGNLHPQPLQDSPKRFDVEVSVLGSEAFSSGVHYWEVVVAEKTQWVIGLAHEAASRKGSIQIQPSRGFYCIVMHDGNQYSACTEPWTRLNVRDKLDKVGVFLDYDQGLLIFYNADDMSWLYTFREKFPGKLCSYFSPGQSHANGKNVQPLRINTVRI
Sequence of Caspase recruitment domain-containing protein 9 (Homo sapiens) + E3 ubiquitin-protein ligase TRIM62 (Homo sapiens) (Q9H257 whole entry, looked up, the tested form may be a part): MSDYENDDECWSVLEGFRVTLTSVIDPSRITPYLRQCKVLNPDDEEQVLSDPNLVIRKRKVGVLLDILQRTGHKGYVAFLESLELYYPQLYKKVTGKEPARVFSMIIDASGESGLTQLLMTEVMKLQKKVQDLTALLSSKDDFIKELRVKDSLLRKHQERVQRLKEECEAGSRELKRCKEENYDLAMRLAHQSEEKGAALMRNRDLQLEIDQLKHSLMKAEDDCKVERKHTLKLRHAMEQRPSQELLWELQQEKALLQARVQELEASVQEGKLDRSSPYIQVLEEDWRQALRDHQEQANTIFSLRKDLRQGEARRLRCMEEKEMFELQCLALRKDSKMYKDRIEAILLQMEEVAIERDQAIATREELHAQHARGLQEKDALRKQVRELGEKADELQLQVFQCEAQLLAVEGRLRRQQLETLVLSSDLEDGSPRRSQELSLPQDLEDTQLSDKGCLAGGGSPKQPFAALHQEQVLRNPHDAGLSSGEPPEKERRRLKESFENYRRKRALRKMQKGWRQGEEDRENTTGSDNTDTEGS

Compound	activity change, negative = inhibition
FC(F)(F)c1cc(Cl)c2nnc(C(F)(F)Cl)n2c1	1.08%
O=C(Nc1nc(-c2ccco2)c(-c2ccco2)s1)c1ccco1	-9.14%
CCSCCNC(=O)c1cncc(Br)c1	0.232%
O=C(CCc1nc(-c2ccccc2)no1)NCC1CNCCOC1 (stereo not given)	18.6%
NC(=O)C1(N2CCCCC2)CCN(c2ncc(NC(=O)c3ccccc3)cc2C(=O)O)CC1	-57.3% (active)
NC(=O)c1ccc(CN2C(=O)C3(CCNCC3)Nc3ccccc32)cc1	-4.33%
Cc1ccc(C(=O)Nc2cnc(N3CCC(C(N)=O)(N4CCCCC4)CC3)c(C(=O)O)c2)cc1	-51.3% (active)
O=C(Nc1ccc2oc(-c3cccnc3)nc2c1)c1ccc2c(c1)OCCO2	4.18%
Cc1cnc(C)c(N2CCN(C(=O)[C@H]3CC[C@@H](N)C3)CC2)n1	2.01%
Cc1cc(C)c2c(N)c(C(=O)Nc3cccc4ccccc34)sc2n1	-1.34%
C[C@H](CO)N1C[C@H](C)[C@@H](CN(C)CC2CCCCC2)OCCCC[C@H](C)Oc2ccc(NS(=O)(=O)c3ccc(F)cc3)cc2C1=O	-12.1%
COc1ccc(-c2nc(C)c(C(C)=O)n2O)cc1OC	-2.22%
O=c1oc(-c2ccccc2)nc2sc3c(c12)CCC3	0.684%
Cc1ccc(-c2nnc(-c3nc(Nc4nc5ccccc5s4)c4ccccc4n3)o2)cc1	-10.3%
O=C1CS/C(=N\N=C\c2ccco2)N1c1ccccc1	-3.42%

From PubChem BioAssay AID1259341 (Broad Institute, 2017)
